Measurements as given in PubChem BioAssay AID2405 (Southern Research Specialized Biocontainment Screening …, 2010).
Active and inactive are the calls of the source. No rule for the calls is given here.

assay: RSV cytopathic effect inhibition in HEp-2 – cell-based, probe candidates (AID 2405); details: HEp-2 cells, stronger effect = higher value; at 100 µM unless noted

SMILES | maximum inhibition
COc1ccc(-c2csc(NC(=O)c3ccccc3Cl)n2)cc1 | 2.47% [at 12.5 µM] (inactive)
OC1c2cc(Br)ccc2N=C2CCCN21 (stereo not drawn) | 13.5% (inactive)
O=C(CSc1nc2ccccc2c(=O)n1-c1ccc(F)c(Cl)c1)Nc1ccc2c(c1)CCC2 | 6.32% (inactive)
O=c1c2c(F)cccc2nc2n1CCC2 | 2.17% [at 0.39 µM] (inactive)
CN(C)CCCNC(=S)N1CCN(c2nc(-c3ccccc3)cs2)CC1 | 5.31% [at 25 µM] (inactive)
O=C(CSc1nc2ccccc2c(=O)n1-c1ccccc1)Nc1ccc2c(c1)CCC2 | 18.8% [at 12.5 µM] (inactive)
c1ccc2c(c1)CN1CCCC1=N2 | 1.32% [at 6.25 µM] (inactive)
CN(C)CCCN1c2ccc([N+](=O)[O-])cc2CCc2cc([N+](=O)[O-])ccc21 | 10.2% [at 50 µM] (inactive)
Oc1ccccc1C(Nc1nccs1)c1ccc2cccnc2c1O (stereo not drawn) | 4.97% [at 12.5 µM] (inactive)
COc1ccccc1NC(=O)CSc1nc2ccccc2c(=O)n1-c1ccc(F)cc1 | 3.44% [at 6.25 µM] (inactive)
COc1ccc(Cn2nc(C)cc2OC(=O)c2c(F)ccc(C)c2F)cc1 | 1.16% [at 50 µM] (inactive)
Cc1cccc2c(=O)n3c(nc12)CCC3 | 1.55% [at 0.2 µM] (inactive)
Brc1ccc2c(c1)CN1CCCC1=N2 | 25.2% [at 50 µM] (inactive)
CC1CCCN(CCCNC(=O)c2cc3c(s2)-c2ccccc2OC3)C1 (stereo not drawn) | 3.5% [at 25 µM] (inactive)
O=C(Nc1nc(-c2ccc(Cl)cc2)cs1)c1ccc(I)cc1 | 1.55% [at 25 µM] (inactive)
COc1ccc(-c2csc(N(Cc3ccccc3)C(=O)c3ccccc3Cl)n2)cc1 | 10.1% [at 25 µM] (inactive)
CC1CCCC(C)N1CCCNC(=O)c1cc2c(s1)-c1ccccc1OC2 (stereo not drawn) | 0.79% [at 0.78 µM] (inactive)
O=C(CSc1nc2cccc(I)c2c(=O)n1-c1ccccc1)Nc1ccc2c(c1)CCC2 | 5.17% (inactive)
CCOC(=O)C1(Cc2ccccc2C(F)(F)F)CCN(C2CCN(C(C)C)CC2)CC1 | 0.09% [at 0.2 µM] (inactive)
OC1c2c(F)cccc2N=C2CCCCCN21 (stereo not drawn) | 1.87% [at 12.5 µM] (inactive)
COc1ccc(Cn2nc(C)cc2OC(=O)c2c(F)cccc2F)cc1 | 1.12% [at 0.39 µM] (inactive)
O=c1c2cc(Cl)cc(Cl)c2nc2n1CCC2 | 5.87% (inactive)
O=[N+]([O-])c1ccc2c(c1)C(O)N1CCCC1=N2 (stereo not drawn) | 2.6% [at 12.5 µM] (inactive)
Cc1cccc2c1-c1sc(C(=O)NCCCN3CCC(C)CC3)cc1CO2 | 0.67% [at 0.2 µM] (inactive)
COc1ccc(-c2csc(NC(=O)c3cccc(Cl)c3)n2)cc1 | 1.49% [at 25 µM] (inactive)
CCCN(C(=O)c1ccccc1Cl)c1nc(-c2ccc(OC)cc2)cs1 | 14.1% [at 50 µM] (inactive)
Cc1ccc2nc3n(c(=O)c2c1)CCC3 | 2% (inactive)
OC1c2cc(I)ccc2N=C2CCCN21 (stereo not drawn) | 0.75% [at 50 µM] (inactive)
